High-throughput results: PubChem, Buhrlage Lab, Dana-Farber Cancer Institute and Novartis Institutes for BioMedical Research (Cambridge, Mass)
USP8 block – human USP8 deubiquitinase inhibition. P40818. purified USP8, Ub-rhodamine cleavage fluorescence, 30 min. inhibition, % at 20 µM. actives 4.2% (n = 47,000)
USP28 block – blocks human USP28 ubiquitin-rhodamine cleavage | Q96RU2 | purified USP28, Ub-rhodamine cleavage fluorescence, 30 min | inhibition, % at 25 µM | actives 3% (n = 47,000) | AID 1645857
USP10 inh – blocks human USP10 ubiquitin-rhodamine cleavage; actives 1.1% (n = 47,000); AID 1645856; inhibition, % at 20 µM; purified USP10, Ub-rhodamine fluorescence, 60 min
USP17 inh – inhibitors of human USP17 deubiquitinase. A8MUK1. purified USP17, Ub-rhodamine cleavage fluorescence, 3 h. inhibition, % at 50 µM. actives 6.5% (n = 47,000). AID 1645855
Target sequence (A8MUK1 whole entry, looked up): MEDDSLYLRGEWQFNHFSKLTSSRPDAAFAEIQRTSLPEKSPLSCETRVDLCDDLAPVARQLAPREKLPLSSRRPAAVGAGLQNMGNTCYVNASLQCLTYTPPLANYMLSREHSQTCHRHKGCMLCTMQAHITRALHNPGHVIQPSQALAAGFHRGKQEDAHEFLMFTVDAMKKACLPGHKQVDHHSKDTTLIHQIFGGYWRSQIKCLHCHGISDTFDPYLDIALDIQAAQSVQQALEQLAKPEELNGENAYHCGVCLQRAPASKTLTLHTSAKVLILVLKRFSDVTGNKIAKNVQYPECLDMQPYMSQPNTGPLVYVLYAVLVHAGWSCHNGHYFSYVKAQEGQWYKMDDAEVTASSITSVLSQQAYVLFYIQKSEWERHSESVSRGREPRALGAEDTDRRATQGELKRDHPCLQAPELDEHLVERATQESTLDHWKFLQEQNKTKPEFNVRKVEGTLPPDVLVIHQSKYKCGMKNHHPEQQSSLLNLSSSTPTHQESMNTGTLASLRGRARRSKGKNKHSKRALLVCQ
USP30 block – human USP30 deubiquitinase inhibition. Q70CQ3. purified USP30, Ub-rhodamine cleavage fluorescence. inhibition, % at 25 µM. actives 5.3% (n = 47,000)
Numbers stand for hits; – = inactive; · = not tested or not shown. Only some compounds are listed: those with a hit (about 13% of all), similar ones and a draw of the others. Rule as the data show it: active = inhibition above about 30%; inactive = the rest.

SMILES	USP8 block	USP28 block	USP10 inh	USP17 inh	USP30 block
O=[N+]([O-])c1cccnc1NCCc1ccncc1	–	–	–	–	–
COc1ccc(CC(NC(C)=O)C(=O)NC2CCN(c3c(Cc4ccccc4)c(C)nc4ncnn34)CC2)cc1OC (stereo not drawn)	–	–	–	47	71
Cc1ccccc1Cn1cccc(-c2nc(C3CC3)no2)c1=O	–	38	–	–	–
Cc1ccc(NC(=O)Cn2cncc(-c3nc(-c4ccccc4)cs3)c2=O)cc1F	40.8	–	33.4	–	–
Cc1cc(C(=O)N2CCC(C(=O)Nc3ccc4c(c3)OCO4)CC2)c2ccccc2n1	–	–	–	–	–
Cc1ccc(-n2nc(C)c3c2NC(=O)CC3C(=O)c2ccc3c(c2)OCCO3)cc1 (stereo not drawn)	–	–	–	–	–
Cc1cccc(C(=O)Nc2ccc(NC(=O)COc3ccccc3Cl)cc2)c1	67	–	–	–	–
CCc1ccc(N2C(=O)N(c3ccccc3)C3CS(=O)(=O)CC32)cc1 (stereo not drawn)	–	–	–	–	–
O=C(NCC1CCN(CCc2ccccc2)C1)Nc1ccccc1 (stereo not drawn)	–	–	–	–	–
C[C@@H](NC(=O)Cc1ccc(F)cc1)c1nc2cc(-c3ccccc3F)ncn2n1	–	–	–	–	–
O=C(Nc1ccc(S(=O)(=O)c2cccc(C(F)(F)F)c2)cc1)c1ccc(F)cc1	–	–	–	–	41
Cc1cc2cc(CCNC(=O)/C=C\c3ccccc3)c(=O)[nH]c2cc1C	–	–	–	–	–
O=C(NCc1ccccc1F)c1nc2n(n1)-c1ccccc1S(=O)(=O)N2	–	–	–	–	–
COc1ccc(C(=O)N2CCCC2c2nc(-c3ccccc3)n[nH]2)cc1 (stereo not drawn)	–	–	–	–	–
CC(=O)c1cccc(NC(=O)c2sc3nc(-c4cccc([N+](=O)[O-])c4)cn3c2C)c1	58	–	–	–	–
N#Cc1cnc2nc(SCc3ccc(Cl)cc3Cl)nn2c1	–	–	–	–	–
COc1cccc(NC(=O)c2oc3ccccc3c2NC(=O)COc2cccc(OC)c2)c1	–	–	35	–	–
CC(C(=O)Nc1cccc2ccccc12)(C(F)(F)F)C(F)(F)F	–	–	–	–	–
CCOc1ccc(C(=O)Cn2c(=O)n(CC3CCCO3)c(=O)c3cc(OC)c(OC)cc32)cc1Cl (stereo not drawn)	–	–	–	71	–
CC(OC(=O)c1c2c(nc3ccccc13)CCC(C(C)(C)C)C2)C(=O)Nc1cccc([N+](=O)[O-])c1 (stereo not drawn)	–	–	–	–	–
CCc1cccc(NC(=O)CCc2nc3c(C)nn(-c4ccccc4)c3n(C)c2=O)c1	–	–	–	48	–
COc1ccccc1N1CCN(C(=O)CCCn2c(=O)[nH]c3ccc(Br)cc3c2=O)CC1	–	–	–	–	–
CCOc1ccc(NC(=O)Cn2cnc(S(=O)(=O)N3CCc4ccccc43)c2)cc1	–	48	–	80	–
O=C(Nc1cc2c3c(c1)CC(=O)N3CCC2)c1ccc(F)cc1	33	–	–	–	–
Cc1ccc2c(CNCCc3ccccc3C)c(C(=O)O)n(Cc3ccccc3C)c2c1	–	–	–	–	–
SMILES	USP8 block	USP28 block	USP10 inh	USP17 inh	USP30 block
O=C(Nc1ccc2nnc(C3CCC3)n2c1)NC1CCCC1	–	–	–	–	–
COc1ccc(-c2cc(NC(=O)COc3ccccc3)n(C3CCS(=O)(=O)C3)n2)cc1 (stereo not drawn)	–	–	–	–	–
O=C(CNS(=O)(=O)c1cccs1)Nc1ccc2c(c1)OCCO2	–	–	–	–	–
CCCCn1nnc(NC(=O)c2ccc(Br)cc2)n1	–	–	–	–	–
O=C(C1CCCO1)N1CCc2[nH]nc(-c3ccccc3)c2C1 (stereo not drawn)	–	–	–	–	–
O=C(NCc1cccc(Br)c1)c1cc2ccccn2n1	–	30	–	–	–
O=C1CN(C(=O)CC2CCCCC2)C(c2ccc(F)cc2)c2cc(Br)ccc2N1 (stereo not drawn)	–	–	–	–	–
CCC1Cc2c(nc(N)c3c(N)nc(N4CCCCC4)c(C#N)c23)O1 (stereo not drawn)	77	–	–	–	–
CCCCOc1ccc(C(=O)NC2(c3nc(-c4cccnc4)no3)CCCCC2)cc1	–	–	–	–	32
Cc1ccc(Cn2c(=O)c3ccccc3n3c(CCC(=O)N4CCOCC4)nnc23)cc1	–	–	–	–	–
Cc1nc(-c2ccccc2)sc1C(=O)Nc1ccc2c(c1)OCCO2	–	50	–	–	–
COc1ccc(CCNC(=O)Cn2c(=O)n(CCCC(=O)NC3CCCC3)c(=O)c3cc(Cl)ccc32)cc1OC	–	–	–	–	37
O=C(CSc1nnc(CNC(=O)c2ccccc2F)o1)Nc1ccc(Br)cc1	–	–	–	33	–
COc1ccc(C(=O)Nc2cc3c4c(c2)CC(=O)N4CCC3)cc1	–	49	–	–	–
Cc1ccccc1CC(=O)Nc1nnc(C2CC2)s1	–	–	–	41	–
Cc1cc(NS(=O)(=O)c2ccc(NC(=O)c3cccc4ccccc34)cc2)no1	–	–	–	–	–
COc1ccc(CNC(=O)Cn2c(=O)[nH]c3c(-c4ccccc4F)c[nH]c3c2=O)cc1	87	–	–	–	–
O=c1[nH]c(C2CCN(S(=O)(=O)c3ccc(S(=O)(=O)NC4CC4)cc3)CC2)nc2c1nnn2Cc1cccc(Cl)c1	–	38	32	–	42
CC(=O)Nc1cc(NC(=O)CSc2nnc(-c3ccco3)c(-c3ccco3)n2)ccc1C	73.2	–	–	46.0	–
CN1CC=CCC2(CN(Cc3cc4ccccc4nc3N(C)C)CCO2)C1=O (stereo not drawn)	–	–	–	–	–
O=C(NCc1ccc(F)cc1)C1CCCN(S(=O)(=O)N2CCCCC2)C1 (stereo not drawn)	–	–	–	–	–
Cc1ccc(NC(=O)CCc2nnc(C(=O)Nc3ccccc3)s2)cc1C	–	–	–	39.2	–
COc1ccccc1-c1cc2c(=O)n(Cc3nc(-c4ccccc4C)no3)ccn2n1	–	–	–	–	47
Cc1ccc(-c2cc(CNC(=O)COc3ccccc3F)no2)cc1	–	–	–	–	–
O=C(Cc1nnc(NC(=O)Nc2cc(F)ccc2F)s1)NCc1ccccc1	–	–	–	–	–
O=C1c2oc3ccc(Br)cc3c(=O)c2C(c2ccncc2)N1Cc1ccccc1 (stereo not drawn)	–	–	–	–	–
Cn1cc(NC(=O)Nc2cccc3ccccc23)c2ccccc21	88.6	–	–	62.9	–
COc1ccccc1CNC(=O)Cc1cc(-c2ccc(F)cc2)on1	–	–	–	–	–
COc1ccc(-c2nnc(N3CCC(C(=O)NC4CCCC4)CC3)o2)cc1	–	–	–	75	80
O=C(O)C1CCN(C(=O)[C@H](Cc2ccccc2)NC(=O)[C@H](Cc2ccccc2)n2c(=O)[nH]c3ccccc3c2=O)CC1	–	–	–	–	–
